Source: PubChem
RE007 growth inh: less growth of the S. pombe RE007 Vpr strain. Potency, µM (titrated, usually from 92.2 µM), without a hit: at the top dose activity change, negative = less growth, usual class: inhibitors. hit rate 0.21% among 360,000. AID 651644. S. pombe RE007 Vpr strain, BacTiter-Glo ATP luminescence, 24 h; active = well fitted falling curve with a large enough effect; inconclusive = small, poorly fitted or top-dose-only effect; inactive = no such curve, though single readings can be large or run the other way; note: % is set by controls: 0 for no effect and ±100 for the full control effect; nearly all actives have a fitted effect of over 50% in size
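Fission yeast RE007 carrying one integrated HIV-1 vpr copy, seeded at OD 0.01 in PMG+AL medium with 23 nL pinned compound. Grown 24 h at 30 degrees; viability read by BacTiter-Glo luminescence after 5 min.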
AmpC inh detg: inhibitors of E. coli AmpC beta-lactamase with detergent; P00811; AmpC hydrolysis of nitrocefin, absorbance 480 nm, 0.01% Triton; Potency, µM (highest dose often 114 µM), for the others: top-dose activity change, negative = inhibition, actives largely listed as inhibitors; hit rate 0.041% among 370,000;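 note: 0% = no-compound wells and -100% = no-enzyme wells; nearly all actives have a fitted effect of over 25% in size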
Target sequence (P00811 whole entry, looked up): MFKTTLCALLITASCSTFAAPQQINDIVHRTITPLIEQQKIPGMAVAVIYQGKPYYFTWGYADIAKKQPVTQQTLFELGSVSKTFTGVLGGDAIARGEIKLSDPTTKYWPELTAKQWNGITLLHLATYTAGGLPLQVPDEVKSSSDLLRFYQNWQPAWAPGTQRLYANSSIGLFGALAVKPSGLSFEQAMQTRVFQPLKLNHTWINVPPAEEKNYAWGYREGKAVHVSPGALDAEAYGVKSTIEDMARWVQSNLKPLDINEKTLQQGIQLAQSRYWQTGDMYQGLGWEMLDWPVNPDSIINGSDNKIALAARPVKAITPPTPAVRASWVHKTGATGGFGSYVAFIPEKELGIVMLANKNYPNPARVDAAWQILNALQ
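AmpC (5.3 nM in the dispensed reagent) in 20 mM phosphate pH 7.0 with 0.01% (detergent screen) or 0.0001% Triton X-100 was preincubated with compounds for 15 min at room temperature. Nitrocefin was then added from an 800 uM solution, and hydrolysis was followed at 480 nm.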
AmpC no deterg: AmpC beta-lactamase inhibition without detergent; P00811; AmpC nitrocefin hydrolysis, absorbance 480 nm, 0.0001% Triton; Potency, µM (highest dose often 57.1 µM), inactives show top-dose activity change, negative = inhibition, usual class: inhibitors; hit rate 0.52% among 330,000; AID 485341;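 note: plate controls were no compound for no effect and no enzyme for full effect; nearly all actives have a fitted effect of over 20% in size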
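20 mM phosphate pH 7.0 + 0.01% (detergent screen) or 0.0001% Triton X-100; 5.3 nM AmpC reagent; cpd preinc 15 min RT; nitrocefin (800 uM stock) to start; A480 q20 s × 4 min; Activity was normalised to no-enzyme and no-compound control wells.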
Sm TGR inh: blocks Schistosoma mansoni thioredoxin glutathione reductase | Q962Y6 | purified TGR, DTNB reduction, TNB absorbance 405 nm | Potency, µM (titrated, usually from 114 µM), inactives show top-dose activity change, negative = inhibition, most hits filed as inhibitors | hit rate 3% among 360,000 | AID 485364; note: % is set by controls: 0 for no effect and ±100 for the full control effect; nearly all actives have a fitted effect of over 60% in size
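TGR 20 nM + NADPH 100 uM (dispensed conc.), cpd preinc 15 min RT; start with NADPH (500 uM addition) then DTNB (15 mM addition). Kinetic TNB absorbance, 405 nm filter. Four-parameter Hill fit across titration.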
SARS PLP yeast: inhibitors of SARS-CoV papain-like protease in yeast; S. cerevisiae expressing SARS-CoV PLpro, growth rescue; Potency, µM (titrated, usually from 32.9 µM), for the others: at the top dose activity, positive = growth rescue, actives largely listed as activators; hit rate 0.19% among 330,000; AID 485353; calls by dose curve; note: 0% is about no effect; nearly all actives have a fitted effect of over 55% in size
Tb PYK inh: T. brucei pyruvate kinase inhibition | Q57TT1 | TbPYK enzyme, Kinase-Glo Plus ATP luminescence, 45 min | Potency, µM (titrated, usually from 76.8 µM), for inactives: at the highest dose activity, negative = inhibition, most hits filed as inhibitors | hit rate 0.12% among 410,000 | AID 624173; note: % is set by controls: 0 for no effect and ±100 for the full control effect; nearly all actives have a fitted effect of over 50% in size
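In this concentration-response screen, enzyme-free wells defined baseline while DMSO plates tracked drift. Each reaction combined TbPYK, substrate, compound and 130 uM ADP for 45 min at room temperature. Kinase-Glo Plus luminescence gave the signal.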
* = called active by the depositor; [ ] = another dose, or the depositor's remark. Rows were chosen to be rich in hits. Some 3.3% of all compounds tested hit in one or more screens of this group. Unless noted, calls come from the whole dose curve; as a rule, active = well fitted curve in the direction sought with a large enough effect; inconclusive = small, poorly fitted or top-dose-only effect, or another doubt; inactive = no such curve, though single readings can be large; an effect the other way counts as inactive or inconclusive. Potency is the fitted concentration of half-maximal effect.

How did CS(=O)(=O)c1cc([N+](=O)[O-])c(Sc2nc3ccccc3[nH]2)c([N+](=O)[O-])c1 do in these assays?
RE007 growth inh: 0%; AmpC inh detg: inconclusive; AmpC no deterg: 22µM*; Sm TGR inh: 1.4µM*; SARS PLP yeast: -7%; Tb PYK inh: inconclusive

What do the screens show for `Cc1oc(-c2ccccc2)nc1CS(=O)CC(=O)NC1CCCC1` (stereo not given)?
RE007 growth inh: -1%; AmpC inh detg: -5%; AmpC no deterg: -15%; Sm TGR inh: 7.9µM*; SARS PLP yeast: 8%; Tb PYK inh: -2%

How did CC(=C\c1ccco1)/C=C1/SC(=S)N(CC(=O)O)C1=O do in these assays?
RE007 growth inh: -8%; AmpC inh detg: 2%; AmpC no deterg: -39%; Sm TGR inh: 40µM*; SARS PLP yeast: 7%; Tb PYK inh: -2%

What do the screens show for `CCOC(=O)c1ccc(NC(=O)Nc2ccc(F)cc2)cc1`?
RE007 growth inh: 2%; AmpC inh detg: -2%; AmpC no deterg: inconclusive; Sm TGR inh: 5%; SARS PLP yeast: inconclusive; Tb PYK inh: 4%

What do the screens show for `Cc1ccc(C2C(C(=O)c3sc(C)nc3C)=C(O)C(=O)N2CCN2CCOCC2)o1` (stereo not given)?
RE007 growth inh: -10%; AmpC inh detg: -3%; AmpC no deterg: -7%; Sm TGR inh: 40µM*; SARS PLP yeast: -6%; Tb PYK inh: -16%

Results for Cc1ccc(S(=O)(=O)n2ccc(OC(=O)c3cccs3)n2)cc1 ?
RE007 growth inh: 5%; AmpC inh detg: 0%; AmpC no deterg: -30%; Sm TGR inh: 6.3µM*; SARS PLP yeast: -4%; Tb PYK inh: -1%

What do the screens show for `COc1cc(OC)c(NC(=O)N2CCc3c(sc4c3CCCC4)C2c2ccccc2)cc1Cl` (stereo not given)?
AmpC inh detg: -3%; Sm TGR inh: -3%; Tb PYK inh: 4%

What do the screens show for `Cc1ccc(CN2CCNC(=O)C2CC(=O)O)cc1` (stereo not given)?
RE007 growth inh: 16%; AmpC inh detg: -8%; AmpC no deterg: -1%; Sm TGR inh: 35µM*; SARS PLP yeast: -3%; Tb PYK inh: -6%

How did Oc1ccc(/C(Cc2ccc3ccccc3n2)=N\Nc2ccccc2)c(O)c1 do in these assays?
RE007 growth inh: 81%; AmpC inh detg: 2%; AmpC no deterg: -41%; Sm TGR inh: 25µM*; SARS PLP yeast: 0%; Tb PYK inh: 1%

How did COc1ccc(-c2cc(-c3ccco3)[nH]c(=O)c2C#N)cc1 do in these assays?
RE007 growth inh: 0%; AmpC inh detg: -11%; AmpC no deterg: -36%; Sm TGR inh: 3.2µM*; SARS PLP yeast: 3%; Tb PYK inh: 3%

What do the screens show for `Cc1ccc(Sc2cc(C(=O)NCCCN(C)C)c3ccccc3n2)cc1`?
RE007 growth inh: 6%; AmpC inh detg: -5%; AmpC no deterg: 94%; Sm TGR inh: 40µM*; SARS PLP yeast: 0%; Tb PYK inh: -6%

How did CCOc1ccccc1NC(=O)CN1Cc2ccccc2C1=O do in these assays?
AmpC inh detg: 2%; Sm TGR inh: 3%; Tb PYK inh: -1%

How did Cc1ccc(C(=O)CSC2=C(C#N)C(c3ccco3)C3=C(CCCC3=O)N2)cc1 (stereo not given) do in these assays?
RE007 growth inh: -15%; AmpC inh detg: inconclusive; AmpC no deterg: inconclusive; Sm TGR inh: inconclusive; SARS PLP yeast: -2%; Tb PYK inh: -11%

What do the screens show for `Cc1cc(C)cc(N2CCn3c2nc2c3c(=O)n(C/C=C/c3ccccc3)c(=O)n2C)c1`?
AmpC inh detg: 18%; Sm TGR inh: 2%; Tb PYK inh: -7%

What do the screens show for `Cc1ccc(Nc2nccc(N(C)c3ccc4c(C)n(C)nc4c3)n2)cc1S(N)(=O)=O`?
Tb PYK inh: -5%

What do the screens show for `CC(C)(C)C(=O)NC(=S)NCCc1ccccc1`?
RE007 growth inh: -19%; AmpC inh detg: -5%; AmpC no deterg: -29%; Sm TGR inh: 20µM*; SARS PLP yeast: 27%; Tb PYK inh: -1%

How did CCCCn1c(=O)[nH]c(=O)c2c1nc(-c1ccc(-c3ccccc3Br)o1)n2CC do in these assays?
RE007 growth inh: -5%; AmpC inh detg: 1%; AmpC no deterg: -22%; Sm TGR inh: 13µM*; SARS PLP yeast: -19%; Tb PYK inh: -18%

How did CCOC(=O)c1ccc(-n2c(CCC(=O)O)ccc2-c2ccc(F)cc2)cc1 do in these assays?
AmpC inh detg: -10%; AmpC no deterg: -20%; Sm TGR inh: 22µM*; SARS PLP yeast: -2%; Tb PYK inh: -8%

How did Nc1ccccc1SC1CC(=O)N(c2ccc(Cl)c(Cl)c2)C1=O (stereo not given) do in these assays?
AmpC inh detg: 1%; AmpC no deterg: -51%; Sm TGR inh: 5%; SARS PLP yeast: 0%; Tb PYK inh: -2%

How did Cc1ccc2oc(-c3cc(NC(=O)CC(C)C)ccc3Cl)nc2c1 do in these assays?
AmpC inh detg: inconclusive; Sm TGR inh: -3%; Tb PYK inh: -5%

How did Cc1ccc(-n2c(=O)c3c4c(sc3n(CC(=O)C(C)(C)C)c2=O)CCCCC4)cc1C do in these assays?
AmpC inh detg: -3%; Sm TGR inh: -1%; Tb PYK inh: -5%

How did CC(C)Cn1cc(NC(=O)N2CCN(c3cccc(Cl)c3)CC2)c2ccccc2c1=O do in these assays?
AmpC inh detg: -7%; Sm TGR inh: inconclusive; Tb PYK inh: -5%

What do the screens show for `C=C(C)CNC(=S)N/N=C(\C)c1cccc(NC(C)=O)c1`?
RE007 growth inh: 1%; AmpC inh detg: -3%; AmpC no deterg: -47%; Sm TGR inh: -21%; SARS PLP yeast: 0%; Tb PYK inh: 0%

What do the screens show for `CCCN1C(=O)/C(=C/c2ccc(C)o2)NC1=S`?
AmpC inh detg: 2%; AmpC no deterg: -44%; Sm TGR inh: 6.3µM*; SARS PLP yeast: -3%

What do the screens show for `Cc1ccc(NC(=O)c2sc3nc(CCl)[nH]c(=O)c3c2C)c(C)c1`?
RE007 growth inh: 7%; AmpC inh detg: 5%; AmpC no deterg: -7%; Sm TGR inh: 20µM*; SARS PLP yeast: 0%; Tb PYK inh: -2%

How did O=C(Cn1c(=O)n(Cc2ccco2)c(=O)c2oc3ccccc3c21)Nc1ccc(F)cc1F do in these assays?
AmpC inh detg: 15%; Sm TGR inh: -11%; Tb PYK inh: -16%

What do the screens show for `CC(=O)O[C@H]1C[C@@H]2CC[C@@H]3[C@H](CC[C@]4(C)[C@H](OC(C)=O)[C@@H](N5CC[N+](C)(C)CC5)C[C@@H]34)[C@@]2(C)C[C@@H]1N1CC[N+](C)(C)CC1`?
Tb PYK inh: -8%

What do the screens show for `O=C(NCc1ccco1)c1c(F)c(F)c(F)c(C(=O)NCc2ccco2)c1F`?
RE007 growth inh: -3%; AmpC inh detg: -5%; AmpC no deterg: -22%; Sm TGR inh: 45µM*; SARS PLP yeast: 0%; Tb PYK inh: 2%
